Measured values taken from PubChem BioAssay.
Calls of active or inactive are those of the source.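 Rule for the calls, unless noted: active = visual image review flags a hit and inhibition of aggregation exceeds 20%; inconclusive = visual hit but inhibition at or below 20%; inactive = no hit on visual image review.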

Columns and labels:
[1] = inhibitors of TNFa-induced NFkB p65 translocation, primary screen, imaging, HUVEC, MLSMR starter and 10KST1 sets (AID 438;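 active = inhibition above 20% together with a positive visual image hit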;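 note: compound added about 3h40 before a 20 min TNFalpha stimulation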;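 for inhibition: signal is the nuclear over cytoplasmic p65 intensity ratio per well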); settings: HUVEC TNFa-induced p65 nuclear translocation; cell count: measured here: nuclei count (cytotoxicity indicator), at 2.08 µM; inhibition: at 2 µM, stronger effect = higher value, 0% TNFa-plus-vehicle, 100% no-TNFa wells
[2] = inhibitors of mutant huntingtin aggregation, primary screen, imaging, exon1htt(103Q)mCFP cells, high-content imaging (AID 483); settings: exon1htt(103Q)mCFP cell line, aggregate imaging, at 2 µM; inhibition of aggregation: stronger effect = higher value; nuclei count: measured here: cell count, toxicity;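 note: compound exposure lasted 3 days before fixation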;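 for nuclei count: percent of the per-plate median nuclei count of sample wells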
[3] = inhibitors of E-selectin induction by TNFa, primary screen, imaging, HUVEC, immunofluorescence, MLSMR starter and 10KST1 sets (AID 487;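 active = visually confirmed hit in the image check and inhibition above 20%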;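 for inhibition: signal is fraction of cell area covered by stained E-selectin grains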;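 for nuclei count: 100% = median nuclei count of all wells on the same plate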); settings: HUVEC TNFalpha-induced E-selectin immunofluorescence imaging, at 2 µM; inhibition: stronger effect = higher value; nuclei count: measured here: cell number, toxicity
[4] = molecular target: Voltage-gated potassium channel subunit beta-2 (Rattus norvegicus) (UniProt P62483); assay: KvBeta enzyme negative modulators, primary screen, biochemical, NADPH fluorescence (AID 622;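 active = fluorescence slope higher than the sample average by over 3 SD, cut at about -0.22 in these data, passing the limit was not always enough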;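 note: slope of raw intensity against log time taken from 70 to 1610 s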); settings: recombinant KvBeta, 4-cyanobenzaldehyde reduction, at 10 µM, stronger effect = higher value
[5] = molecular target: Voltage-gated potassium channel subunit beta-2 (Rattus norvegicus) (UniProt P62483); assay: KvBeta positive modulators, primary screen, biochemical, NADPH fluorescence (AID 623;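 active = NADPH fluorescence slope more negative than the mean of all samples by about 3 SD, 99.7% confidence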;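 note: fluorescence intensity change per second fitted from 20 to 320 s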); settings: Recombinant KvBeta, NADPH fluorescence decrease slope, 10 min; at 10 µM; stronger effect = lower value
[6] = molecular target: Alpha-2C adrenergic receptor (Homo sapiens) (UniProt P18825); assay: modulators of alpha2C/GIRK thallium flux, primary screen, cell-based, HEK293 alpha2C/GIRK1/2 (AID 624;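 active = fluorescence slope after compound addition differing from the mean of all screened samples at 99.7% confidence, in either direction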;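 note: slope of fluorescence ratio to pre-addition baseline per second over 15 to 24 s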); settings: thallium flux BTC fluorescence, at 10 µM, actives lie on both sides
[7] = inhibitors of Sendai virus-induced IRF3 signaling, primary screen, TLR/RLR signaling modifier project, cell-based, Sendai virus stimulus, luciferase, 10K MLSCN set (AID 602276;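 active = inhibition at or above 50% at 10 µM; inactive = inhibition below 50%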;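 note: firefly luciferase from ISG56 promoter only with Renilla not read in this screen; 0% = Sendai virus plus DMSO and 100% = medium plus DMSO without virus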); settings: HEK293 RL24 IRF3 luciferase reporter, at 10 µM, stronger effect = higher value
[8] = inhibitors of poly I:C-induced TLR3 signaling, primary screen, cell-based, poly I:C stimulus, luciferase, 10K MLSCN set (AID 602277;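 active = inhibition of the reporter signal at or above 50%; inactive = inhibition below 50%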); settings: HEK293-TLR3 RL24 IRF3 luciferase reporter, at 10 µM, stronger effect = higher value

Chain of Voltage-gated potassium channel subunit beta-2 (Rattus norvegicus) (P62483 whole entry, looked up): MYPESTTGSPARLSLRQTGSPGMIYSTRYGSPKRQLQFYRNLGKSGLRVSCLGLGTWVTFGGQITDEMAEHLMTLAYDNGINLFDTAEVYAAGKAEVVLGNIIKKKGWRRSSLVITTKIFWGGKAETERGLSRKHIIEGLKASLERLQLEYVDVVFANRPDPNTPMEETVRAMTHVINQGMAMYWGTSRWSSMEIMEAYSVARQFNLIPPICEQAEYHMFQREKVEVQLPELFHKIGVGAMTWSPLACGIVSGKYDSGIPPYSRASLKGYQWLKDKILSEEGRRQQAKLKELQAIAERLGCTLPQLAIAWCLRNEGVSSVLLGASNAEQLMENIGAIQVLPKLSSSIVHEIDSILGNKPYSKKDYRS
Chain of Alpha-2C adrenergic receptor (Homo sapiens) (P18825 whole entry, looked up): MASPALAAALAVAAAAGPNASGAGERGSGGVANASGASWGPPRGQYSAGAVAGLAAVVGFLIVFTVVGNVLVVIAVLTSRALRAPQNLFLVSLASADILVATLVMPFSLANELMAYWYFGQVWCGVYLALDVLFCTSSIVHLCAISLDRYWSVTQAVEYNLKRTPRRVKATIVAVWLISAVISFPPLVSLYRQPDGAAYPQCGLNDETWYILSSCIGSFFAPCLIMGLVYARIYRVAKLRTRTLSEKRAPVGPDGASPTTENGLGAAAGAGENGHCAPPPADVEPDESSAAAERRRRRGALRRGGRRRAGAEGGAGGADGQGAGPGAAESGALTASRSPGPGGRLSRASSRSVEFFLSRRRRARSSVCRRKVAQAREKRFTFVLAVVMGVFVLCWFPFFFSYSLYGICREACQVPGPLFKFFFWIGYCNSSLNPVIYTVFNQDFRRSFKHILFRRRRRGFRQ

Row | SMILES | cell count [1] | inhibition [1] | inhibition of aggregation [2] | nuclei count [2] | inhibition [3] | nuclei count [3] | fluorescence slope [4] | NADPH fluorescence slope [5] | slope [6] | inhibition [7] | inhibition [8]
1 | O=S(=O)(Nc1ccc(Cc2ccncc2)cc1)N1CCCC1 | 848 | -3.6% (inactive) | -0.2% (inactive) | 111% | -102% (inactive) | 130% | -0.52 (inactive) | 1.2e-05 (inactive) | 0.00557 (inactive) | 1.91% (inactive) | 2.2% (inactive)
2 | c1ccc(Cn2nnnc2C(c2cccs2)N2CCSCC2)cc1 (stereo not drawn) | 482 | -10.4% (inactive) | -0.3% (inactive) | 110% | -56.7% (inactive) | 95.9% | -0.514 (inactive) | -6.4e-05 (inactive) | 0.00524 (inactive) | -6.43% (inactive) | 14.3% (inactive)
3 | C=CCn1c(SCc2cccc(C#N)c2)nnc1-c1ccccc1O | 658 | -2.3% (inactive) | 5.6% (inactive) | 102% | -18.9% (inactive) | 110% | -0.574 (inactive) | 1.6e-05 (inactive) | 0.00698 (inactive) | 27.6% (inactive) | 46% (inactive)
4 | C=CCn1c(SCC(=O)c2cc(C)n(C(C)COC)c2C)nc2sc(C)c(C)c2c1=O (stereo not drawn) | 357 | 3% (inactive) | -8.9% (inactive) | 99.9% | -1.2% (inactive) | 100% | -0.459 (inactive) | 1e-05 (inactive) | 0.00515 (inactive) | 7.26% (inactive) | 22.9% (inactive)
5 | O=S(=O)(c1cccc2nsnc12)N1CCN(c2ncccn2)CC1 | 573 | -15.2% (inactive) | 5.1% (inactive) | 99.7% | -93.3% (inactive) | 120% | -0.408 (inactive) | -4.2e-05 (inactive) | 0.00508 (inactive) | 12.7% (inactive) | 31.3% (inactive)
6 | CCCNc1nc(N2CCOCC2)nc(N2CCOCC2)n1 | 193 | -17.4% (inactive) | 23.8% (inactive) | 92.2% | 3.6% (inactive) | 91.7% | -0.498 (inactive) | -2.3e-05 (inactive) | 0.00617 (inactive) | -9.95% (inactive) | 18.9% (inactive)
7 | CC1CC(NC(=O)c2cnc3n(c2=O)CCS3)CC(C)(C)C1 (stereo not drawn) | 626 | -2.3% (inactive) | -23.1% (inactive) | 113% | -37.1% (inactive) | 112% | -0.56 (inactive) | -4.4e-05 (inactive) | 0.00953 (inactive) | 16.9% (inactive) | 38.3% (inactive)
8 | CCC(CC)C(=O)NCCc1cc2ccc(C)cc2[nH]c1=O | 643 | 0.5% (inactive) | 3% (inactive) | 117% | -15.4% (inactive) | 111% | -0.556 (inactive) | -3.5e-05 (inactive) | 0.00557 (inactive) | 14.3% (inactive) | 26.1% (inactive)
